Assay outcomes from PubChem BioAssay.
BJeLR viability – kills HRASV12-expressing BJeLR cells | AID 1554 | 300,000 compounds, 0.17% hits | BJeLR (HRASV12) viability, CellTiter-Glo ATP luminescence, 48 h | inhibition, % (test concentration not listed); in the data active = inhibition above about 50%
ugtP null kill – kills S. aureus RN4220 lacking UgtP; S. aureus RN4220 ugtP deletion, OD600 growth, 16 h; growth inhibition, % (no concentration beside the values); 330,000 compounds, 0.54% hits; in the data active = growth inhibition above about 68%;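 note: plate controls were untreated wells for no effect and antibiotic for full effect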
PrPC surface inh – cell surface PrPC inhibition, primary TR-FRET screen | TR-FRET read-out | inhibition, % at 13.8 µM | 370,000 compounds, 0.43% hits | AID 720596; in the data active = inhibition above about 24%; note: 0% = median of the test wells and 100% = reference compound wells
Sa RN4220 lethal – kills Staphylococcus aureus RN4220 | inhibition, % (test concentration not listed) | AID 1259311 | S. aureus RN4220 growth, OD600, 16 h | 330,000 compounds, 0.33% hits; in the data active = inhibition above about 85%;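 note: plate controls were untreated cells for no effect and reference antibiotic for full effect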
* = called active by the depositor; nt = no result given. Shown are actives, neighbours in structure and some others; about 0.95% of the full set was active somewhere.

SMILES	BJeLR viability	ugtP null kill	PrPC surface inh	Sa RN4220 lethal
Oc1c(C(c2ccccn2)N2CCC(Cc3ccccc3)CC2)cc(Cl)c2cccnc12 (configuration not stated)	14	88*	1	93*
CCOc1ccccc1C=C1SC(=S)NC1=O	nt	97*	-4	95*
NC(=O)C(=O)NN=Cc1c2ccccc2cc2ccccc12	nt	-7	nt	1
Cc1ccc(S(=O)(=O)N2C(c3ccc(Cl)c(Cl)c3)CC=C(C(=O)O)C2c2cccc(Cl)c2)cc1 (configuration not stated)	nt	100*	0	88*
O=C(Nc1nnc(-c2ccc(Cl)cc2)o1)c1nc2ccccc2s1	6	99*	-1	100*
O=C(Nc1ccc(Cl)c(Cl)c1)Nc1ccc(Br)cc1F	0	99*	12	100*
COC(=O)C[C@]1(C(=O)OC)CN(C#N)N(c2ccc(Cl)cc2)C12c1ccccc1-c1ccccc12	67*	79	75*	44
CCCCCCc1cc2cc(-c3nnc(-c4ccccc4OC)o3)c(=O)oc2cc1O	2	nt	-2	nt
O=c1nc2scc(-c3ccccc3)n2c2ccccc12	-8	91*	2	-6
CC1CCCC=CC2CC(OC(=O)CN(C)C)CC2C(O)C=CC(=O)O1 (configuration not stated)	nt	nt	90*	nt
CN(C)CCOc1ccc(/C(=C(/CCCl)c2ccccc2)c2ccccc2)cc1	-9	nt	4	nt
Cc1ccc(C(=O)C2=C(O)C(=O)N(Cc3cccnc3)C2c2cccc(Oc3ccccc3)c2)o1 (configuration not stated)	3	nt	44*	nt
CCCCCCn1c(=O)c(C(=O)Nc2cnccn2)c(O)c2ccccc21	-13	92*	4	35
Cc1cc(=O)[nH]c(NN=Cc2ccc(C)o2)n1	nt	4	nt	-2
C/C(=N\Nc1ncnc2sc(C)c(C)c12)c1ccccn1	80*	nt	1	nt
COc1ccc(NS(=O)(=O)c2ccc(NN=C(C)c3ccncc3)c([N+](=O)[O-])c2)cc1	nt	11	nt	4
COc1cc(C=NNC(=O)c2sc(N)nc2C)cc(OC)c1OC	nt	-11	nt	4
CCn1cc(C(=O)O)c(=O)c2cc(F)c(N3CCN(S(=O)(=O)c4ccc(Br)cc4)CC3)cc21	9	nt	nt	nt
CCCc1ccc(Oc2c(-c3ccc(O)c(C)c3O)n[nH]c2C)cc1	4	97*	9	77
CCOc1ccc(NC(=S)NNc2ccnc3cc(Cl)ccc23)cc1	4	-1	0	0
COc1cccc(C2CC=C(C(=O)O)C(c3ccc(Cl)cc3)N2S(=O)(=O)c2ccc(C)cc2)c1 (configuration not stated)	nt	42	nt	31
CC(/C=C/c1ccccc1)=NNC(=O)c1ccc2c(c1)OCCO2	nt	0	nt	11
O=C(NC1CCCCC1)C(c1cccnc1)N(C(=O)CCl)c1cccc(Cl)c1 (configuration not stated)	89*	-7	0	17
Cc1cc(N2CCCCC2)n2ncc(-c3ccc(Cl)cc3)c2n1	5	85*	1	-1
COc1ccc(C(=O)c2ccc(Cl)cc2)c2ccccc12	6	96*	-1	-5
SMILES	BJeLR viability	ugtP null kill	PrPC surface inh	Sa RN4220 lethal
Cc1cccc(N=Cc2c(O)c3ccccc3oc2=O)n1	nt	-2	nt	-13
CCN1/C(=C/c2ccc3cc(C)ccc3[n+]2CC)Sc2ccc3sccc3c21	92*	101*	nt	100*
CC12CCC3C(CCC4(O)CC(O)CCC34C=NO)C1(O)CCC2C1=COC(=O)C1 (configuration not stated)	nt	nt	4	nt
COc1ccc(C=NNC(=O)c2ccc3ccccc3c2)cc1OS(=O)(=O)c1ccc(NC(C)=O)cc1	nt	-36	nt	-7
COc1ccc(C2C(C(=O)OC(C)(C)C)N3N=Cc4ccccc4C3C23C(=O)c2ccccc2C3=O)c(OC)c1 (configuration not stated)	nt	-16	nt	7
Cc1nn(-c2nc3ccccc3[nH]2)c(N)c1-c1ccc(Cl)cc1	-1	95*	nt	57
O=c1[nH]sc2ccccc12	-11	11	5	-2
COc1cc2cc(C(=O)NN=Cc3ccc(F)cc3)[nH]c2cc1OC	nt	-16	nt	5
C/C=N/NC(=O)c1cc(Br)ccc1O	14	nt	-6	nt
CC1CC[C@]2(O1)OC(CCO)CC(O)C2O (some centres not stated)	nt	-3	nt	2
COC(=O)[C@]12C[C@H](CC(=O)N3CCN(C(=O)c4ccco4)CC3)C(=O)N(Cc3ccc4c(c3)OCO4)C1=C[C@H](COCc1ccccc1)O[C@@H]2C	nt	nt	-5	nt
O=C1NC(=S)SC1=Cc1ccc(N(CCCl)CCCl)cc1	nt	80	-3	87*
COc1ccc(OC)c(NC(=O)c2nnn(CCc3ccccc3)c2N)c1	-5	8	2	2
CCOC(=O)c1sc(NC(=O)Nc2cccc(Cl)c2)cc1C	3	88*	22	92*
O=C(Cc1cccs1)Nc1nc(-c2ccc(F)c(F)c2)cs1	-6	55	23	-9
CCc1ccc(/C=C/C(=O)C2C(=O)c3ccccc3C2=O)cc1	-3	97*	1	100*
O=C1c2c(O)cccc2C(C2OC(CO)[C@@H](O)[C@H](O)[C@H]2O)c2cc(CO)cc(O)c21 (some centres not stated)	nt	-5	-12	-7
Cc1ccccc1OCc1n(CC(=O)OC2CC(C)CCC2C(C)C)c2ccccc2[n+]1C (configuration not stated)	5	101*	-7	100*
COc1ccc(NC(=O)c2c(N)no[n+]2[O-])c(OC)c1	-30	5	0	-3
CCOC(=O)c1ccc(NC(=NS(=O)(=O)c2ccc(F)cc2F)c2ccccc2)cc1	nt	-20	nt	35
FC(F)(F)Oc1ccc(C2NCc3ccccc3-n3cccc32)cc1 (configuration not stated)	4	94*	-6	18
COC(=O)C1=C(C(=O)OC)C2N(Cc3ccccc3)c3ccccc3[C@@]23CC(C(=O)OC)N=C3N1 (some centres not stated)	nt	3	nt	6
COc1ccccc1C(=O)NC(=S)NNC(=O)c1sc2ccccc2c1Cl	10	98*	7	100*
CC(=O)OCC1=C(C(=O)O)N2C(=O)C(NC(=O)c3ccc(COc4ccc(Cl)cc4)o3)C2SC1 (configuration not stated)	-2	100*	-6	99*
CCCNC(=O)c1cn(CC)c2cc(N3CCN(C)CC3)c(F)cc2c1=O	5	58	-9	25
SMILES	BJeLR viability	ugtP null kill	PrPC surface inh	Sa RN4220 lethal
COc1cc(OC)c(C=NNC(=O)c2ccc([N+](=O)[O-])cc2)cc1Br	nt	-2	nt	4
Cc1cc2n(n1)C(c1c[nH]c3ccccc13)Nc1ccccc1-2 (configuration not stated)	2	99*	nt	99*
O=C(c1cccc2c1-c1ccccc1/C2=N/O)N1CCCCC1	5	nt	7	nt
Cc1ccc(-c2[nH]nc(N)c2N=Nc2cccc(Cl)c2C)cc1	nt	99*	-2	84
NC(=NCc1ccccc1)NC(=O)OCc1ccccc1	nt	nt	-1	nt
COc1ccc(-n2c(-c3ccc(Cl)cc3)c[n+]3c2CCc2ccccc2-3)cc1	1	-15	8	0
